# Values joined by “and” are separate entries in the source; they are usually repeats but may differ in a detail not shown here. Equal entries are not always repeated. Compounds without any hit were thinned out: in the full panel of roughly 83,000, 20% have a hit.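 Negative percent growth values reflect cell death: -40 means 40% of the cells present at the start died, and -100 means all died.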 Active and inactive are the calls of the source. The calls were made as follows: active = growth percent below 10; inactive = the rest.
# System: MCF7 breast
# Test: NCI-60 one-dose screen, 48 h (100 = growth as untreated, 0 = no growth, -100 = all killed)
# Conditions: 10 µM unless noted
row,Compound,growth
1,C=c1c2ccccc2oc2nc3[nH]c(N)c(C#N)c(N)c3c(=N)c12,25.6% [100 µM] (inactive) and 0.562% [100 µM] (active)
2,COc1ccc(Nc2nc3ccc(C(F)(F)F)cc3nc2C(=O)O)cc1,-31.5% [100 µM] (active) and -100% [100 µM] (active)
3,Cc1ccc(/C=N/Nc2cc(C)c3cccc(C)c3n2)s1,-73.1% [100 µM] (active) and -100% [100 µM] (active)
4,C[C@@H]1CCC([C@@H](C)[C@H]2CC[C@H]3[C@@H]4CC[C@H]5C[C@@H](O)CC[C@]5(C)[C@H]4CC[C@]23C)=NC1,8.1% [100 µM] (active) and -46.7% [100 µM] (active)
5,C=C(C)C1CC2(C)C(C)CC(O)CC2C(OC(=O)C=C(C)C)C1O (centres undefined),5.38% [100 µM] (active) and 25.4% [100 µM] (inactive)
6,COc1ccc2c(c1)C(OC)C1c3c(cc4c(c3-2)OCO4)CCN1C (centres undefined),-76.9% [100 µM] (active) and -70% [100 µM] (active)
7,COc1ccc2c(c1)C(N)=C(c1ccccc1)C2=O,57.4% [100 µM] (inactive) and 16.6% [100 µM] (inactive)
8,CCOC(=O)C1C(C(C)C)C2(C#N)C(=N)OC1(C)C2(C#N)C#N (centres undefined),2.36% [100 µM] (active) and -41% [100 µM] (active)
9,C=C1C(=O)OC2CC1C(OC(=O)/C=C/c1ccccc1)C/C(C)=C/CC/C(C)=C/CCC2(C)O (centres undefined),-76% [100 µM] (active) and -30% [100 µM] (active)
10,CC1=CC[C@@H]2[C@@H](CC[C@@]2(C)O)C(C)(C)[C@H]1CC[C@@H]1[C@@]2(C)CCC(=O)C(C)(C)O[C@@H]2CC[C@]1(C)O,-36.8% [100 µM] (active) and -100% [100 µM] (active)
11,CCOc1cc2c(cc1O)/C(=N\OC)C[C@@H]1[C@@H]2CC[C@]2(C)[C@@H](O)CC[C@@H]12,0.562% [100 µM] (active) and -100% [100 µM] (active)
12,COc1ccc2nc3c4c(nccc4c2c1)-c1ncccc1C3=O,-82% [50 µM] (active) and -100% [50 µM] (active)
13,COc1ccc(OC)c(Cc2cnc3nc(N)nc(N)c3c2C)c1,3.33% [100 µM] (active) and -100% [100 µM] (active)
14,CC1(C)CCC2(C(=O)O)C(O)CC3(C)C(=CCC4C5(C)CCC(OC6OCC(O)C(O)C6OC6OCC(O)C(O)C6OC6OCC(O)C(OC7OC(CO)C(O)C(O)C7O)C6O)C(C)(C)C5CCC43C)C2C1 (centres undefined),76.4% [100 µM] (inactive) and 25.5% [100 µM] (inactive)
15,C=C(CO)C(=O)OC1CC(=C)C2CC(O)C(C)C2C2OC(=O)C(=C)C12 (centres undefined),73.2% [100 µM] (inactive) and -86.7% [100 µM] (active)
16,Cc1ccc(NC(=S)C#N)cc1Cl,-25.7% [100 µM] (active) and -100% [100 µM] (active)
17,CCOC(=O)COc1cc(-c2ccccc2F)nc2cc3c(cc12)OCO3,42.6% [100 µM] (inactive) and 19.5% [100 µM] (inactive)
18,CC(C)(C)N/N=C(/Cc1nc2c3c(ccc2[nH]c1=O)C(=O)c1ccccc1C3=O)C(=O)NC1=C(Cl)C(=O)c2ccccc2C1=O,6.76% [100 µM] (active) and -75.9% [100 µM] (active)
19,Cc1c2c(c(C)c3c[n+](C)ccc13)Oc1ccccc1O2,-33.4% [100 µM] (active) and -100% [100 µM] (active)
20,S=C1NC2=C(COc3ccccc32)C(c2ccc(Cl)cc2)N1 (centres undefined),-4.81% [100 µM] (active) and -100% [100 µM] (active)
21,CN1CCc2cc3c(c4c2C1C(O)c1ccccc1-4)OCO3 (centres undefined),-24.6% [100 µM] (active) and -58.3% [100 µM] (active)
22,Fc1cccc(F)c1C1SCc2nc3cc4ccccc4cc3n21 (centres undefined),-28.9% [100 µM] (active) and -2.13% [100 µM] (active)
23,On1c(-c2ccccc2)nc2ccccc2c1=S,6.65% [100 µM] (active) and -68.9% [100 µM] (active)
24,N=C1C(=N)c2ccccc2-c2ccccc21,30.7% [100 µM] (inactive) and 0.817% [100 µM] (active)
25,C=C1C(=O)OC2CC3(C)CCCC(C)C3=CC12 (centres undefined),-91.8% [100 µM] (active) and -84.5% [100 µM] (active)
26,C=CCO/N=C/c1cc(NC(=S)c2ccoc2C)ccc1Cl,-83.2% [100 µM] (active) and -45% [100 µM] (active)
27,COC(=O)[C@]1(C)CCC[C@@]2(C)[C@@H]3C[C@@H]4[C@H]5C[C@@]3(CC[C@@H]21)C[C@@]45C,-81% [100 µM] (active) and -80% [100 µM] (active)
28,CC1(C)CCC[C@]2(C)[C@@H](C=O)C(C=O)=CC[C@@H]12,-13.9% [100 µM] (active) and -1.67% [100 µM] (active)
29,O=C(CCc1ccccc1)ON1C(=S)NC(c2ccccc2)(c2ccccc2)C1=S,-45.8% [100 µM] (active) and 5.76% [100 µM] (active)

# From PubChem BioAssay (NCI)
